SMILES strings stand for the structures. Calls of active or inactive are those of the source.

Experimental findings from PubChem BioAssay are described below.

Chain of Fibroblast growth factor 10 (Homo sapiens) (O15520 whole entry, looked up): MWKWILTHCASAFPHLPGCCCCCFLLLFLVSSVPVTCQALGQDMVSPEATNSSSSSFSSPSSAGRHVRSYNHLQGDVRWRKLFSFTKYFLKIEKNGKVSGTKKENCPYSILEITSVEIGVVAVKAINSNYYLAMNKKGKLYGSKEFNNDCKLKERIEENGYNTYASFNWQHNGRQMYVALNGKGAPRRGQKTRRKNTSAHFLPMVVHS

Test system in one assay: not listed separately
Kind of assay: change in splice reporter luminescence, either direction, cell-based, HEK293, spliceosome inhibition project, primary screen (AID 1101).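 Also: HEK293 cells carrying a splicing-competent luciferase reporter gene; test concentration not given here.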 Particulars: HEK293 splicing luciferase reporter, 24 h, higher = more signal, called active from +8 up or from −8 down. (In general: A reporter such as luciferase makes a cellular process visible.)
For `O=C1CCCC=C1C(O)c1ccc([N+](=O)[O-])cc1` (stereo unspecified), the z-score is -0.337 (inactive).
On the same count and under the same terms, the result for `COC(=O)CC=C[C@@H](C)[C@@H](C=NOC(C)CN1CCCCc2nc(C)c(C)cc21)NS(=O)(=O)c1ccc(C)cc1` (stereo partly specified) reads -0.182 (inactive); that for `CC(CCC(=O)OC[C@H]1O[C@H](C#Cc2ccccc2)C=C[C@@H]1Oc1ccc(C)cc1)=NOC(C)CN1CCCc2nc(C)c(C)cc21` (stereo partly specified), 0.00662 (inactive); that for `CCN1C(=O)[C@H]2[C@H]3[C@H](O)[C@H](O)CC(=NO[C@H](C)c4cn([C@@H]5COC[C@H]5O)nn4)[C@@H]3CC[C@H]2C1=O`, 0.299 (inactive).
Still for that read-out and setting: the result for `COc1ccc(-c2cnnc(CCCn3ccnc3-c3ccccc3)n2)cc1` reads -1.04 (inactive).

The next assay addresses Fibroblast growth factor 10 (Homo sapiens) (UniProt O15520). Kind of assay: compounds binding fibroblast growth factor 10 – biochemical, small-molecule microarray, 635 nm fluorescence, primary screen (AID 1102). The settings on record: FGF10 binding, fluorescence 635 nm, higher = more signal.
The compound `O=C1C=C[C@@H](O)[C@@H]2[C@@H]3C(=O)N(C4CCCCC4)C(=O)[C@@H]3CC[C@@H]12` displayed a composite z-score of 1.07.
`C[C@@H]1CC[C@H]2C(=O)OC(Cc3ccccc3)CN2[C@H]1c1ccc(Br)cc1` (stereo partly specified) had a composite z-score of 0.524.
Compound `O=C1[C@H]2[C@H]3[C@H](O)[C@H](O)CC(=NO[C@@H]4O[C@H](CO)[C@@H](O)[C@H](O)[C@H]4O)[C@H]3CC[C@H]2C(=O)N1c1ccc(F)cc1F` yielded a composite z-score of -0.0077.
Same read-out and setting: in the case of `COc1ccc(COC(=O)NN=C2C[C@@H](O)[C@@H](O)[C@@H]3[C@@H]4C(=O)N([C@@H](C)c5ccccc5)C(=O)[C@@H]4CC[C@H]23)cc1` it was -0.227; in that of `CC(=O)OC[C@H]1O[C@H](CC=NO[C@H](C)c2cn([C@@H]3COC[C@H]3O)nn2)C=C[C@@H]1OC(C)=O`, 0.172.
Still for that read-out and setting: in the case of `COc1ccc(O[C@H]2C=C[C@@H](c3ccccc3)O[C@@H]2CO)cc1` it was 0.194.
As to `CCOC(=O)[C@H](Cc1ccccc1)NC(=O)CCC1CC(OC(=O)NCCc2ccc(F)cc2)CC2(CCCC(COC(=O)NCCOc3ccccc3)O2)O1` (stereo partly specified), the composite z-score came to 0.979.
Still for that read-out and setting: in the case of `O=C1C[C@@H](O)[C@@H](O)[C@@H]2[C@@H]3C(=O)N(C4CCCCC4)C(=O)[C@@H]3CC[C@@H]12` it was 1.11.
The same measure, in the same setting: in the case of `CC(CCN1CCCCc2nc(C)c(C)cc21)=NO[C@@H](C)c1cc(-c2c(C)cc(C)cc2C)no1` it was -0.488; in that of `CCOC(=O)[C@H](CC(C)C)NC(=O)CCC1CC(OC(=O)NCc2ccc3c(c2)OCO3)CC2(CCCC(COC(=O)NCCOc3ccccc3)O2)O1` (stereo partly specified), 0.866.
As to `C=CC[C@@H]1C=C[C@H](ON=C(C)CCN2CCCc3nc(C)c(C)cc32)[C@@H](CO)O1`, the composite z-score turned out to be 1.01.
`O=C1CCCC=C1C(O)C1CCCCC1` (stereo unspecified): the composite z-score was determined as 0.42.
Still for that read-out and setting: in the case of `CO[C@H]1COC(=O)CC=C[C@H](C)[C@H](OC)COC(=O)[C@@H](C)NC(=O)CC=C[C@@H]1C` it was 0.777; in that of `COC(=O)CC=C[C@@H](C)[C@@H](C=NOC[C@@H](C)[C@H](OCc1ccccc1)C(C)C)OC`, 0.286.
Consider `CC(C)CON=C1C[C@@H](O)[C@@H](O)[C@@H]2[C@@H]3C(=O)N(C(C)(C)C)C(=O)[C@@H]3CC[C@@H]12`, for which the composite z-score came to 0.156.
The same measure, in the same setting: the result for `CC1(C)O[C@H]2OC([C@H](O)CON3C(=O)c4ccccc4C3=O)[C@H](O)[C@H]2O1` (stereo partly specified) reads 0.0612; that for `CCOC(=O)CCN1C(=O)[C@H]2[C@H]3[C@H](O)[C@H](O)CC(=NNC(=O)OCC)[C@H]3CC[C@H]2C1=O`, 0.0385.
On the same count and under the same terms, the result for `CCN(CC)CC(O)CN1CCCCc2nc(C)c(C)cc21` (stereo unspecified) reads 0.507; that for `CC(C)=NO[C@@H](C)c1cn([C@H](CO)Cc2ccccc2)nn1`, 0.393; that for `O=C(NN=C1C[C@@H](O)[C@@H](O)[C@@H]2[C@@H]3C(=O)N(Cc4ccccc4)C(=O)[C@@H]3CC[C@H]12)OCc1ccccc1`, 0.773.
For the compound `CCOC(=O)CCN1C(=O)[C@H]2[C@H]3[C@H](O)[C@H](O)CC(=NOCC=C(C)CCC=C(C)C)[C@H]3CC[C@H]2C1=O`, the composite z-score was 0.245.
`CC(=O)OC[C@H]1O[C@@H](ON=C2[C@H]3CCn4c(=O)n(-c5ccccc5)c(=O)n4[C@H]3[C@H](O)[C@@H]3O[C@H]23)[C@H](OC(C)=O)[C@@H](OC(C)=O)[C@@H]1OC(C)=O` gave a composite z-score of 0.614.
The same measure, in the same setting: the result for `O=C1CCCC=C1C(O)COCc1ccccc1` (stereo unspecified) reads -0.146; that for `C[C@H]1CC[C@@H](C(=O)O)N[C@@H]1c1cccc(N2CCCC2=O)c1`, 0.184.
Still for that read-out and setting: the result for `COC(=O)[C@H](C)NC(=O)CCC1CC(OC(=O)NCc2ccc3c(c2)OCO3)CC2(CCCC(COC(=O)NCCCN3CCCC3=O)O2)O1` (stereo partly specified) reads 0.601; that for `CC(C)(C)N1C(=O)[C@H]2[C@@H]3C(=CC[C@H]2C1=O)C(=O)[C@H]1O[C@H]1[C@H]3O`, 0.0491; that for `CCOC(=O)NN=C1C[C@@H](O)[C@@H](O)[C@@H]2[C@@H]3C(=O)N(C[C@@H]4CCCO4)C(=O)[C@@H]3CC[C@H]12`, 0.515.
The same measure, in the same setting: the result for `CC(C)=CCCC(C)=CCON=C1C[C@@H](O)[C@@H](O)[C@@H]2[C@@H]3C(=O)N(Cc4ccc5c(c4)OCO5)C(=O)[C@@H]3CC[C@H]12` reads 0.797; that for `CC(=O)OC[C@H]1O[C@H](CC=NOC(C)CN2CCCCc3nc(C)c(C)cc32)C=C[C@@H]1OC(C)=O` (stereo partly specified), 0.83.
In turn, `CCOC(=O)[C@H](Cc1ccccc1)NC(=O)CCC1CC(OC(=O)NCCc2ccc(F)cc2)CC2(CCCC(COC(=O)NCc3cccc(C(F)(F)F)c3)O2)O1` (stereo partly specified) returned a composite z-score of 0.904.
With `O=C1C=C[C@@H](O)[C@@H]2[C@@H]3C(=O)N(Cc4ccc5c(c4)OCO5)C(=O)[C@@H]3CC[C@@H]12`, the composite z-score is 0.515.
On the same count and under the same terms, the result for `O=C1CCCC=C1C(O)c1ccc([N+](=O)[O-])cc1` (stereo unspecified) reads 0.59.
`COC(=O)CC=C[C@@H](C)[C@@H](C=NOC(C)CN1CCCCc2nc(C)c(C)cc21)NS(=O)(=O)c1ccc(C)cc1` (stereo partly specified) registered a composite z-score of -0.129.
The same measure, in the same setting: the result for `CC(CCC(=O)OC[C@H]1O[C@H](C#Cc2ccccc2)C=C[C@@H]1Oc1ccc(C)cc1)=NOC(C)CN1CCCc2nc(C)c(C)cc21` (stereo partly specified) reads 0.732; that for `CCN1C(=O)[C@H]2[C@H]3[C@H](O)[C@H](O)CC(=NO[C@H](C)c4cn([C@@H]5COC[C@H]5O)nn4)[C@@H]3CC[C@H]2C1=O`, 0.46.
On the same count and under the same terms, the result for `COc1ccc(-c2cnnc(CCCn3ccnc3-c3ccccc3)n2)cc1` reads 0.7.
